# From PubChem
# Sfp PPTase inh: qHTS Assay for Inhibitors of Bacillus subtilis Sfp phosphopantetheinyl transferase (PPTase); 4'-phosphopantetheinyl transferase ffp (Bacillus subtilis), Q9F4F7; Biochemical Sfp PPTase activity, qHTS; Potency, µM, for inactives: largest response in the series, negative = inhibition, hits mostly inhibitors; actives 3.5% (n = 310,000);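 note: the enzyme is Sfp with the accession as filed and its product quenches rhodamine fluorescence; 0% = enzyme reaction without inhibitor and -100% = no enzyme wells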
#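 Reaction rates are the 30-min fluorescence difference (ex 525, em 598 nm) in wells containing 15 nM Sfp, 5 uM rhodamine-CoA and 12.5 uM BHQ-2-YbbR at pH 7.6 with 10 mM MgCl2.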
# L3MBTL1 inh: qHTS Assay for the Inhibitors of L3MBTL1; Lethal(3)malignant brain tumor-like protein 1 (Homo sapiens), Q9Y468; AlphaScreen L3MBTL1–H3K9me1 peptide binding; Potency, µM (highest dose often 57.1 µM), for the others: top-dose activity, negative = inhibition, actives largely listed as inhibitors; actives 0.66% (n = 230,000); note: % is set by controls: 0 for no effect and ±100 for the full control effect; nearly all actives have a fitted effect of over 60% in size
#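 L3MBTL1 50 nM + b-AHA-H3(1-15)K9me1 75 nM, 30 min RT; compound added, 30 min RT; streptavidin donor/Ni-chelate acceptor beads 10 ug/mL each final, 30 min RT dark; AlphaScreen read.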
# G9a inh: qHTS Assay for Inhibitors of Histone Lysine Methyltransferase G9a | G9a H3K9 monomethylation, AlphaScreen, 2 h | AID 504332, 2011 | Histone-lysine N-methyltransferase EHMT2 (Homo sapiens), Q96KQ7 | Potency, µM (series often up to 102 µM), for the others: top-dose activity, negative = inhibition, actives largely listed as inhibitors | actives 8.8% (n = 350,000); note: % is set by controls: 0 for no effect and ±100 for the full control effect; nearly all actives have a fitted effect of over 75% in size
#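 Readings reflect AlphaScreen signal from monomethyl-H3K9 antibody detection. HMT at 20 nM; substrate b-H3K9 500 nM; cofactor SAM 20 uM; 2 h RT reaction; compounds tested as titrations in qHTS with 15 min preincubation.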
# BAZ2B block: qHTS Assay for Inhibitors of BAZ2B | AlphaScreen BAZ2B-H3K14Ac peptide displacement | Potency, µM (titrated, usually from 114 µM), inactives show top-dose activity change, negative = inhibition, usual class: inhibitors | actives 4.4% (n = 360,000) | AID 504333, 2011; note: % is set by controls: 0 for no effect and ±100 for the full control effect; nearly all actives have a fitted effect of over 60% in size
#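 Protein-peptide AlphaScreen: BAZ2B 50 nM, b-H3K14Ac 50 nM, 1x PBS pH 7.4 + 0.01% Tween-20. Preincubation 30 min RT; cpd 30 min RT (top 110 uM); beads 20 min RT, light-protected.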
# JMJD2A Tudor inh: qHTS Assay for Inhibitors of JMJD2A-Tudor Domain; AlphaScreen JMJD2A-Tudor / H3K4me3 peptide binding; actives 4.4% (n = 390,000); AID 504339, 2011; Potency, µM (doses to about 114 µM), without a hit: at the highest dose activity change, negative = inhibition, hits mostly inhibitors; Lysine-specific demethylase 4A (Homo sapiens), O75164; note: % is set by controls: 0 for no effect and ±100 for the full control effect; nearly all actives have a fitted effect of over 50% in size
# HP1b binding inh: HTS for Inhibitors of HP1-beta Chromodomain Interactions with Methylated Histone Tails. Potency, µM (highest dose often 114 µM), for the others: at the top dose activity change, negative = inhibition, actives largely listed as inhibitors. actives 0.56% (n = 390,000). AlphaScreen HP1-beta / biotin-H3K9me3 peptide binding. AID 540317, 2011; note: nearly all actives have a fitted effect of over 70% in size
#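 HP1-beta protein (50 nM final) preincubated 30 min at room temperature with biotinylated H3(1-18)K9me3 peptide (50 nM) in PBS pH 7.4, 0.01% Tween-20, then compound added for 30 min. AlphaScreen streptavidin donor/nickel chelate acceptor beads (10 ug/mL final), 30 min dark, luminescence read.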
# * marks the source's active call; other numbers are inactive results; ? = inconclusive; nt = no result shown; ! = a repeat was not active; [ ] = remark or other dose. Rows were chosen to be rich in hits. Some 12% of all compounds tested hit in one or more screens of this group. Calls come from the whole dose curve; as a rule, active = well fitted curve in the direction sought with a large enough effect; inconclusive = small, poorly fitted or top-dose-only effect, or another doubt; inactive = no such curve, though single readings can be large; an effect the other way counts as inactive or inconclusive. Potency is the fitted concentration of half-maximal effect.
SMILES,Sfp PPTase inh,L3MBTL1 inh,G9a inh,BAZ2B block,JMJD2A Tudor inh,HP1b binding inh
CS(=O)(=O)c1ccc(Cl)c(NC(=O)Cc2c(F)cccc2Cl)c1,11.8%,7.5%,-3.8%,-10.7%,-9.0%,37.2%
CCCNC(=S)N1CCC(NC(=O)Nc2ccc(C)cc2)CC1,-3.1%,1.7%,nt,-10.4%,-15.2%,39.3%
O=C(O)CN1CCCCCC1=O,20.5%,19.4%,-4.3%,-11.6%,1.0%,35.6%
Nc1c(C(=O)NCc2ccco2)c2nc3ccccc3nc2n1CCc1ccc(F)cc1,25.1µM*,nt,-0.7%[59 µM],4.0%,22.2%,80.4%
CC1CN(c2snnc2C=C2C(=O)OC(C)(C)OC2=O)CC(C)O1 (stereo not given),50.1µM*,-26.7%,?,?,-23.4%,23.7%
O=C(/C=C/NCC(=O)c1ccccc1)c1ccc(Br)cc1,-29.3%,-15.2%,6.31µM*,-35.0%,-31.7%,22.2%
CC1CCN(C2=C(NS(=O)(=O)c3ccc(Cl)cc3)C(=O)c3ccccc3C2=O)CC1,-1.6%,15.8µM*,5.62µM*,4.47µM*,44.7µM*,?
CCOc1ccc(S(=O)(=O)Nc2ccc(C(=O)NCc3ccncc3)cc2)cc1,nt,1.3%,12.7%[12.7 µM],-6.3%,-16.9%,39.3%
CC1CC(C)CN(CCCOc2ccccc2[N+](=O)[O-])C1 (stereo not given),-68.0%,-11.1%,14.1µM*,-30.0%,31.6µM*,?
O=C(Cc1ccccc1)N/N=C/c1ccccn1,nt,nt,nt,nt,-17.3%,22.1%
NS(=O)(=O)c1ccc(Nc2nc(-c3ccc(O)cc3O)cs2)cc1,-10.7%,nt,0.7%[59 µM],?,-22.9%,-15.8%
CCOc1ccc(NC(=O)c2c(C)oc3nc(C)nc(N4CCOCC4)c23)cc1,nt,nt,-19.8%[59 µM],6.2%[57.1 µM],-2.3%,28.1%
C=CCN1C(=O)/C(=C2/Sc3ccccc3N2CCCS(=O)(=O)O)SC1=S,44.7µM*,?,39.8µM*,?,6.2%[11.4 µM],?
CSc1ncccc1C(=O)OCc1cccc([N+](=O)[O-])c1,-11.1%,12.3%,?,-7.2%,-7.0%,29.2%
N#Cc1nc(-c2ccc(COc3ccccc3)o2)oc1N1CCN(c2ccccc2)CC1,nt,nt,?,?,-14.2%,18.2%
COc1ccc(/C=C2\SC(=S)N(Cc3cccnc3)C2=O)cc1C,-1.5%,0.3%,11.2µM*,10µM*,?,-51.5%
CC1(C)Cc2[nH]c(=S)c(C#N)cc2CO1,10µM*,4.5%,0.708µM*,25.1µM*,6.31µM*,-19.1%
Cc1cccc(Nc2nc(-c3ccc(F)cc3)cs2)n1,-25.7%,-11.3%,-45.4%,-5.2%,-18.4%,15.0%
Cn1cc(-c2nc3cncnc3n(CCN)c2=O)c2ccccc21,-6.6%,nt,7.2%[0.501 µM],nt,nt,nt
Cc1ccnc(Nc2nc3ccccc3o2)n1,70.8µM*,-0.8%,?,5.0%,-25.2%,27.1%
CCc1ccc(-n2c(C)nc3cc(C(=O)NCc4cccnc4)ccc32)cc1,-5.2%,-1.6%,50.1µM*,-22.3%,-30.5%,22.3%
CC(=O)Nc1ccc(S(=O)(=O)N(Cc2ccco2)Cc2cc3ccccc3[nH]c2=O)cc1,1.4%,nt,35.5µM*,-30.6%,-18.3%,55.0%
CC1CCc2onc(C(=O)N3CCN(c4cccc(C(F)(F)F)c4)CC3)c2C1 (stereo not given),nt,nt,16.8%[59 µM],24.0%[57.1 µM],32.4%,57.8%
COCC(=O)Nc1c(I)c(C(=O)NC[C@@H](O)CO)c(I)c(C(=O)N(C)C[C@@H](O)CO)c1I,17.7%,nt,30.0%[21.5 µM],nt,nt,nt
CN(C)CC[C@H](c1ccc(Br)cc1)c1ccccn1,27.2%,nt,15.2%[21.5 µM],nt,nt,nt
SMILES,Sfp PPTase inh,L3MBTL1 inh,G9a inh,BAZ2B block,JMJD2A Tudor inh,HP1b binding inh
COc1ccccc1NCCC(=O)OCC(=O)NC1CCCCC1,8.3%,-6.3%,3.55µM*,-29.4%,-7.8%,13.6%
C=CCN(CC=C)C(=S)NC(=O)c1ccc(-c2ccccc2)cc1,?,nt,-0.8%,6.31µM*,?,-0.1%
COc1ccccc1NC(=O)CCC(=O)O,2.3%,10.8%,-31.5%,-5.4%,5.2%,31.1%
O=C(Oc1ccccc1)c1ccc2nsnc2c1,-8.9%,-24.5%,?,50.1µM*,?,-21.9%
CC[N+](C)(CC)CC(=O)Nc1c(C)cccc1C,16.2%,nt,nt,nt,nt,nt
Cc1nnc(SCC2=C(C(=O)O)N3C(=O)C(NC(=O)C(C)n4nc(C(F)(F)F)cc4C)C3SC2)s1 (stereo not given),?,nt,?,50.1µM*,63.1µM*,25.2%
COc1cccc(C(=O)Nc2sc3c(c2C(=O)O)CCCC3)c1,-0.8%,nt,3.4%,-16.7%,-16.3%,3.3%
CCOC(=O)c1ccc2c(c1)n(CC)c(/C=C/Nc1ccccc1)[n+]2CC,-0.1%,0.3%,7.5%[0.501 µM],-34.4%,-16.6%,41.4%
O=C1COc2ccc(-c3cc(-c4ccccc4)c4c(n3)-c3ccccc3OC4)cc2N1,nt,nt,2.6%[59 µM],-5.0%,-6.0%,67.3%
Cc1ccc(C)c(N2CCN(C(=O)c3ccc4[nH]c(C)c(C)c4c3)CC2)c1,nt,nt,-7.9%[59 µM],-12.6%,79.4µM*,-17.3%
COc1cc(C(=S)N2CCOCC2)cc(OC)c1OC,50.1µM*!,nt,39.8µM*,-1.1%,1.4%,-30.5%
CC(=O)c1c(C)[nH]c(C(=O)OCC(=O)Nc2cc(Cl)ccc2[N+](=O)[O-])c1C,-3.9%,-10.7%,50.1µM*,?,-14.7%,14.8%
Cc1ccc(C(=O)CSc2nnc(-c3ccco3)n2C)cc1,18.4%,6.7%,nt,-13.6%,8.91µM*,-16.6%
CC(C)CC(=O)Nc1c(C(=O)N2CCN(c3ccccc3)CC2)oc2ccccc12,nt,nt,14.1µM*,-33.8%,-32.1%,24.9%
C[N+](C)(C)CCCNC(=O)c1ccc(/C=N/O)nc1,?,nt,?,20µM*,3.98µM*,4.0%
O=C(Nc1ccc2c(c1)OCO2)c1cc2ncc(Br)cn2n1,-6.5%,nt,?,50.1µM*,?,?
